Assay results as given in PubChem BioAssay AID493168 (National Center for Advancing Translational Sciences (NCATS), 2011).
Results filed as inconclusive are left out. A number with no mark means an inactive call. Activity calls are given as the source filed them. Calls come from the whole dose curve; as a rule, active = well fitted inhibition curve with a large enough effect; inconclusive = small, poorly fitted or top-dose-only effect, or effect the other way; inactive = flat fitted curve, though single readings scatter.
Note: nearly all actives have a fitted effect of over 55% in size.
Potency is the fitted concentration of half-maximal effect.

Each compound was assayed against Ubiquitin carboxyl-terminal hydrolase 2 (Homo sapiens) (UniProt O75604) (assay: Confirmation Assay for Inhibitors of Ubiquitin-specific Protease USP2a Using CHOP2 as the Reporter). Details: USP2 core, Ub-CHOP2 coupled reporter fluorescence; series mostly up to 38.3 µM; activity change, negative = inhibition: at the top concentration.
Chain of Ubiquitin carboxyl-terminal hydrolase 2 (Homo sapiens) (O75604 whole entry, looked up): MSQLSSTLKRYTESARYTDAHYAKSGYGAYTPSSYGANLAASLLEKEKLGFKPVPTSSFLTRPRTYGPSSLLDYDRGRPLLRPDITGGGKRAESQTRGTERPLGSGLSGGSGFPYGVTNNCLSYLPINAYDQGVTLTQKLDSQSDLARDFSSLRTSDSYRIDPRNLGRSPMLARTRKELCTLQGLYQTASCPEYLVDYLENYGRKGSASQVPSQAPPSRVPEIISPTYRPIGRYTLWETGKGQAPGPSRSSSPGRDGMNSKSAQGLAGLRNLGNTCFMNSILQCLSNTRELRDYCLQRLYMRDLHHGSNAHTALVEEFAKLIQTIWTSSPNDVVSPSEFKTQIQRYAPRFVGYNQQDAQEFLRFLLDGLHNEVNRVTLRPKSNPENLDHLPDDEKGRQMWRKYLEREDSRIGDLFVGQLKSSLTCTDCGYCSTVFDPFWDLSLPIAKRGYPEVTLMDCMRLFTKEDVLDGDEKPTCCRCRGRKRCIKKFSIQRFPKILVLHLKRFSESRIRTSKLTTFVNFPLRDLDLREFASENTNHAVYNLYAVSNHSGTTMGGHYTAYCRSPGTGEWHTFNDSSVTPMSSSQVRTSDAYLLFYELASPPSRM
Text: NIH Molecular Libraries Probe Centers Network [MLPCN] NIH Chemical Genomics Center [NCGC] MLSCN Grant: XO1-MH079852-01 PI Name: Nicholson, Ben. Progenra Inc, Malvern, PA NCGC Assay Overview: Homeostasis of cellular proteins is maintained through a combination of synthesis and degradation. The pathway that accounts for the majority of protein degradation is the ubiquitin-proteasomal pathway. Ubiquitin (Ub) is highly conserved in all cells and the generation of a multi-Ub chain typically targets proteins for degradation by the proteasome. However, ubiquitination is highly reversible and dynamic. Deubiquitination, the reverse process, is catalyzed through the action of enzymes referred to as isopeptidases or deubiquitinating enzymes (DUBs). This group of enzymes is collectively responsible for maintaining adequate pools of free ubiquitin and regulating the ubiquitination status of cellular proteins. The class of DUBs referred to as the ubiquitin-specific proteases (USP) family functions endoproteolytically to cleave Ub chains from a wide range of protein substrates. USP2a deubiquitinates fatty acid synthase (FASN) which has recently been identified as an emerging oncology target. To identify inhibitors of USP2a a cell-free assay was employed. […] The reporter enzyme chosen is an […] called CHOP2, which is activated when the Ub is cleaved by USP2. The free and now activated reporter can subsequently act on its reporter substrate. Thus, this coupled assay gives a fluorescent read-out at excitation/emission wavelengths of 485/531. The assay was developed by Progenra, Inc. and has been licensed for sale by LifeSensors, Inc. as Ub-CHOP2-Reporter-Kit (#PR1101).
NCGC Assay Protocol Summary: The assay buffer, prepared fresh at the day of the assay, contains 20mM Tris-HCl pH 8.0, 2mM CaCl2, 2mM beta-Mercaptoethanol, 0.05% CHAPS. 3ul of 20nM (10nM final) USP2 core, which is stored on ice, is dispensed into a medium-binding black solid Kalypsys 1,536 well plate using the Kalypsys dispenser. The assay plate is then pinned with 23nL compound with the Kalypsys pintool in columns 5-48. The controls are pinned as follows: column 1 two-fold dilutions of 2M NEM in duplicate; column 2 2M NEM (final concentration 38.2mM); column 3&4 DMSO. The assay plate is incubated at RT for 30min. Subsequently, 1.5uL of 100nM (25nM final) Ub-CHOP2 and 1.5uL of 100nM (25nM final) Reporter Substrate (both stored on ice and protected from light) were dispensed into the plate using the Kalypsys dispenser. Plates were read after 60min RT incubation on a ViewLux (Perkin Elmer) plate reader using the following wavelengths Ex 485nm /Em 531nm. Data were normalized to the to AC100 inhibition (NEM). Concentration-response curves were fitted to the normalized data and the concentration-response curves were then classified based on curve quality (r2), response magnitude and degree of measured activity. The time zero reading was used to flag fluorescence artifacts. Keywords: ubiquitination, deubiquitination, proteases, profluorescent, MLSMR, MLPCN, NIH Roadmap, qHTS, NCGC
For `Cc1nn(Cc2ccc(Cl)cc2Cl)c(Cl)c1C(=O)Nc1ccc(OC(F)F)cc1`, the “activity change, negative = inhibition” value was 1.17%.
For `O=C(O)c1cccc2c1NC(C(=O)O)C1CC(Sc3ccccc3[N+](=O)[O-])C(Cl)C21` (stereo not drawn), the Potency was 7.36 µM (active).
With `O=c1[nH]c(=O)n(Cc2ccc(F)cc2)c(O)c1C=NCCCn1ccnc1` the “activity change, negative = inhibition” value was -3.8%.
`O=C1NC(=O)N(Cc2ccco2)C(=O)/C1=C/C=C/c1ccco1` was tested, and the Potency was 13.1 µM (active).
In the case of `COc1ccc(NC(=O)c2c(C)nn(Cc3ccccc3Cl)c2Cl)cc1Cl`, the “activity change, negative = inhibition” value is reported as 1.39%.
With `O=c1[nH]c(=S)n(Cc2ccco2)c(O)c1C=NCc1cccs1` the “activity change, negative = inhibition” value was -18.4%.
In the case of `CC(=Nc1ccc2c(c1)CCC2)c1c(O)n(C)c(=O)n(C)c1=O`, the “activity change, negative = inhibition” value is reported as 0.651%.
With `CC1Oc2cc3c(-c4c(O)cc(O)c5c(O)c6c(cc45)OC(C)C(C)C6=O)c(O)cc(O)c3c(O)c2C(=O)C1C` (stereo not drawn) the Potency was 13.1 µM (active).
In the case of `COc1ccc(S(=O)(=O)Cc2ccc(C(=O)N3CCC4(CC3)OCCO4)o2)cc1`, the “activity change, negative = inhibition” value is reported as -0.023%.
With `OC(c1ccncc1)(c1ccc(F)cc1)c1ccc(F)cc1` the “activity change, negative = inhibition” value was -3.95%.
With `CCCC1=C(C(=O)OCC)C2(C(=O)Nc3ccc(C)cc32)C(C#N)=C(N)O1` (stereo not drawn) the “activity change, negative = inhibition” value was 3.9%.
In the case of `Nc1ccc(S(=O)(=O)N2CCCCC2c2cccnc2)cc1` (stereo not drawn), the “activity change, negative = inhibition” value is reported as 5.3%.
For `O=C1NC(=O)N(Cc2ccco2)C(=O)/C1=C/c1cccn1CCOc1ccccc1Cl`, the “activity change, negative = inhibition” value was -3.58%.
For `O=C1NC(=S)N(c2ccccc2)C(=O)/C1=C/c1ccco1`, the Potency was 14.7 µM (active).
For `NC(N)=N/N=C/c1ccc(N(c2ccccc2)c2ccccc2)cc1`, the Potency was 16.5 µM (active).
`O=C(COc1ccc(S(=O)(=O)N2CCOCC2)cc1)N1CCN(Cc2ccc3c(c2)OCO3)CC1` was tested, and the “activity change, negative = inhibition” value was 0.801%.
`FC(F)(F)c1ccc2c(c1)N(CCCN1CCN(CCCl)CC1)c1ccccc1S2` was tested, and the “activity change, negative = inhibition” value was 0.492%.
For `O=C1CC(=O)N(Cc2ccccc2)C(=O)N1CCCCCCN1C(=O)CC(=O)N(Cc2ccccc2)C1=O`, the “activity change, negative = inhibition” value was -1.12%.
